High-throughput results: PubChem BioAssay, National Center for Advancing Translational Sciences (NCATS)
Sampled rows, rich in hits. Any-hit rate of the full collection: about 1.3%.
TRPML1 agonist – agonists of human TRPML1 channel. TRPML1-expressing cells, Ca2+ dye fluorescence, FDSS. activation, % (concentration not given with the values). Q9GZU1. 0.12% of 410,000 active. AID 624414; also: 0% is about no effect
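TRPML1-DL cells, Tet-induced overnight (~16 h, 37 degrees C), loaded 45-90 min at room temperature with Ca8 no-wash calcium dye plus quencher. FDSS fluorescence: 10 s baseline, compound pin-transfer, 110 s agonist read, then EC80 54-4 (4uM final) and 110 s antagonist read.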
PKM2 activator – increases activity of human pyruvate kinase M2 | P14618 | purified PKM2, Kinase-Glo ATP luminescence, activation; response scale: 0% is enzyme alone, no compound | Potency, µM (doses to about 57.5 µM), for the others: top-dose activation, usual class: activators | 0.34% of 260,000 active | AID 1631; active = well fitted activation curve with a large enough effect; inconclusive = small, poorly fitted or top-dose-only effect; inactive = no such curve, though single readings can be large or run the other way; also: potency is read from the fitted curve at half-maximal effect; % is scaled to controls: 0 for no effect and ±100 for the full control effect; nearly all actives have a fitted effect of over 55% in size
Target sequence (P14618 whole entry, looked up): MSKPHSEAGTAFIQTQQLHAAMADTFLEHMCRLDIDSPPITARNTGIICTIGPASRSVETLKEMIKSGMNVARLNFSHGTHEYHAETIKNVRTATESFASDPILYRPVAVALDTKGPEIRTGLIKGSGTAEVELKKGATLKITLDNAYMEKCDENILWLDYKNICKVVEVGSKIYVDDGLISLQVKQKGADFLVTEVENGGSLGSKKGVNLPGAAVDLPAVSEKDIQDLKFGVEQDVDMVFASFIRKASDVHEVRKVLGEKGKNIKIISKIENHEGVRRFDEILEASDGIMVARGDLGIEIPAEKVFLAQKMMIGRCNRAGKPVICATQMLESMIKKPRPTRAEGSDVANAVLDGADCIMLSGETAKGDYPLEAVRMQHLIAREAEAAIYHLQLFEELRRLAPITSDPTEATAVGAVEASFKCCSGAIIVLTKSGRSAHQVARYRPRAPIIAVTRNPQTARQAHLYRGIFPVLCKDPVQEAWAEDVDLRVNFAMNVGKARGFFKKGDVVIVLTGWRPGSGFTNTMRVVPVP
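Purified hPK-M2 (>95%) run at intermediate activity with 0.1 mM ADP and 0.5 mM PEP in 50 mM imidazole pH 7.2, KCl, MgCl2; 1 h room temperature. ATP formed read by Kinase-Glo luminescence; normalized to uninhibited and no-enzyme controls.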
TRPML1 blocker – blocks the human TRPML1 channel; TRPML1-inducible cells, Ca2+ dye fluorescence, FDSS; active compounds read low; inhibition of EC80 agonist-evoked calcium signal; activity change, negative = inhibition, % (concentration not given with the values); 0.02% of 390,000 active; in the data active = activity change below about -50%; inconclusive = between about -30% and that limit;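 also: stimulus is agonist 54-4 at its EC80 concentration; % is scaled to controls: 0 for no effect and ±100 for the full control effect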
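Tet-induced TRPML1-DL cells loaded with Ca8 no-wash calcium dye were read kinetically on FDSS. Compound addition was followed by EC80 agonist 54-4 (4 uM final); inhibition was read over 110 s.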
BRCA1 expr act – BRCA1 expression activation; MCF7-BRCA1-FFLuc reporter, luminescence, 48 h; response scale: scaled: vehicle 0%, 10 µM genistein 100%; Potency, µM (doses to about 46.1 µM), for the others: at the top dose activation, hits mostly activators; 1.1% of 380,000 active; AID 624202; active = well fitted activation curve with a large enough effect; inconclusive = small, poorly fitted or top-dose-only effect; inactive = no such curve, though single readings can be large or run the other way; also: potency is read from the fitted curve at half-maximal effect; nearly all actives have a fitted effect of over 80% in size
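Reporter cells (MCF7, BRCA1 promoter-firefly luciferase) received library compounds across a concentration series for 48 h. End-point luminescence was measured and concentration-effect curves derived after normalization.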
TSG101-PTAP inh – blocks PTAP/TSG101 interaction to inhibit HIV-1 budding; Q99816; Fluorescence polarization, FITC-PTAP peptide / Tsg101 binding; Potency, µM (series often up to 115 µM), for the others: at the highest dose activity change, negative = inhibition, hits mostly inhibitors; 340,000 tested, under 10 active; AID 493005; active = well fitted inhibition curve with a large enough effect in the main read-out, with a control signal flat, not every such curve was filed as active; inconclusive = small, poorly fitted or top-dose-only effect, or effect the other way, or a change in a side signal; inactive = no such curve, though single readings can be large or run the other way; also: potency is read from the fitted curve at half-maximal effect; % of control where 0% means no effect
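Tsg101 binding domain (10 uM final) was mixed with compound and a FITC-labeled PTAP peptide (50 nM final) in HEPES pH 7.5 buffer with NaCl, Tween 20, EDTA and TCEP; fluorescence polarization was read after 20 min at r.t.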
IL2 activator – IL-2 activation; activation, % (series mostly up to about 46 µM); AID 652025; 0.065% of 360,000 active; IL-2 activation reporter assay, cell-based qHTS; stimulated with anti-CD3/CD4/CD28 beads; in transgenic mouse T cells; also: 0% is about no effect
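Unstimulated transgenic mouse T cells, 750 per well, received compound and, after 60 minutes, anti-CD3/anti-CD4 bead plus anti-CD28 stimulation. EGFP and DsRed were quantified after 18 hours.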
Numbers without * were called inactive; ? = inconclusive; nt = not tested or not shown. Rule as the data show it, unless noted: active = activation above about 50%; inconclusive = mostly about 30% to 49%; inactive = weaker than that.

SMILES	TRPML1 agonist	PKM2 activator	TRPML1 blocker	BRCA1 expr act	TSG101-PTAP inh	IL2 activator
COc1ccc(Cn2nc(C(=O)O)c3ccccc3c2=O)cc1F	4	nt	33	-16%	-3%	-1
CSCCC(c1nc2ccccc2[nH]1)n1c(-c2ccc(C)cc2)nc2ccccc21 (stereo not given)	nt	nt	nt	nt	nt	0
CC(C)Oc1ccc(C(=O)N(Cc2ccco2)c2ccccn2)cc1	-1	nt	-11	0%	nt	nt
c1cc(CSc2nnc(-c3ccc4c(c3)OCO4)o2)ccn1	1	-2%	7	3.2µM*	-1%	4
O=C(CSc1ccc(F)cc1)N1CCN(S(=O)(=O)c2ccccc2)CC1	0	3.2µM*	60	22%	0%	-3
CN(C)c1cccc(C(=O)Nc2ccc(N3CCOCC3)cc2)c1	-1	3%	7	11µM*	-5%	-3
C=CCn1c(N)c(C(=O)NCCC2=CCCCC2)sc1=S	2	0%	17	13µM*	nt	-1
O=C(NCCCOc1ccc([N+](=O)[O-])cc1Cl)OCc1ccccc1	2	nt	27	-22%	-1%	-6
Cc1cccnc1NC(=O)c1ccc(OCC2CCCO2)cc1 (stereo not given)	0	nt	2	40%	-1%	1
COc1ccccc1C(C(=O)c1ccccc1)c1ccc2ccccc2c1 (stereo not given)	nt	nt	nt	nt	nt	0
CCOC(=O)c1cc2c(=O)n3ccccc3nc2n(Cc2ccco2)c1=NC(=O)c1c(F)cccc1Cl	2	nt	-1	nt	nt	nt
COc1cccc(N2CC(NC(=O)COc3ccc4ccccc4c3)CC2=O)c1 (stereo not given)	0	nt	-12	nt	nt	nt
C(=Nc1cccnc1)c1ccc2ccccc2n1	0	nt	nt	-5%	nt	nt
c1ccc(-c2nnc(-c3ccncc3)o2)cc1	0	-11%	13	11µM*	-8%	-1
Cc1ccc(Cn2ccc(NC(=O)c3noc4c3CCCC4)n2)cc1	1	3%	4	5.6µM*	-9%	-1
O=C(NCCc1cccs1)C1CC(c2ccc([N+](=O)[O-])cc2)=NO1 (stereo not given)	1	-12%	-18	10µM*	nt	0
Cc1ccc(N=Nc2c(C)[nH]n(C(N)=S)c2=O)cc1	0	1%	-24	-12%	-1%	-1
CC(=O)Oc1ccc2occ(C(=O)c3ccccc3)c2c1	2	nt	-5	7.1µM*	-6%	1
CCOc1ccccc1NS(=O)(=O)c1cnc(N)nc1	0	nt	-16	nt	nt	nt
Cc1ccc(S(=O)(=O)c2cn(Cc3ccccc3)c3cc(N4CCCC4)c(F)cc3c2=O)cc1C	-1	nt	-1	nt	nt	nt
COc1ccccc1CC(=O)Nc1ccc2c(c1)OC1(CCCC1)O2	0	nt	2	53%	0%	-1
O=C(Nc1cccc(C(F)(F)F)c1)N1CCC(CN2CCCCCC2)CC1	1	nt	-13	nt	nt	nt
O=C(NCCc1ccccc1)c1ccc([N+](=O)[O-])cc1	0	-9%	3	35%	-1%	-1
O=C(Cn1cnc2ccccc2c1=O)Nc1ccc2c(c1)OCCO2	-1	-6%	-8	3.2µM*	-5%	-1
COc1cc2nc(N3CCCN(C)CC3)nc(NC3CCN(Cc4ccccc4)CC3)c2cc1OC	0	nt	nt	-70%	nt	nt
SMILES	TRPML1 agonist	PKM2 activator	TRPML1 blocker	BRCA1 expr act	TSG101-PTAP inh	IL2 activator
O=C(NC1CCCCC1)c1ccc(-c2ccccc2)cc1	0	nt	23	2.2µM*	0%	0
CCN(CC)C(=O)c1sc(NC(=O)c2ccncc2)c(C(=O)OC)c1C	1	-1%	-14	-4%	-3%	0
COc1ccccc1N1CCN(C2CCCN(C(=O)c3cc(C4CC4)on3)C2)CC1 (stereo not given)	1	-1%	-61*	-8%	0%	0
COc1ccc2c(CC(=O)N3CCc4ccccc43)coc2c1	-1	-11%	-13	3.5µM*	-4%	-2
COc1ccc(OCC(=O)OCc2cc(=O)n3nc(C4CC4)sc3n2)cc1	1	nt	27	0%	nt	nt
CCCCOC(=O)Nc1ccc(N2CCOCC2)cc1	-1	4%	-1	4.5µM*	-6%	2
COc1cc(/C=C/c2cc(C(=O)O)c3ccccc3n2)ccc1OC(F)F	0	3%	0	2.5µM*	-2%	0
O=C(Nc1nnc(-c2ccccc2Cl)o1)c1ccco1	4	-11%	-18	37%	-1%	5
Clc1ccc(OCc2nc(-c3ccncc3)no2)cc1	2	-19%	-8	11µM*	-5%	-1
O=C(NC(=O)c1ccccc1)Nc1ccccc1	0	nt	11	19%	-2%	3
Cc1cccc(NC(=O)c2sc3nc(N)c(C#N)cc3c2N)c1	1	4%	5	3.2µM*	-2%	-3
COCCNC(=O)c1noc2c1CCc1cc(OC)ccc1-2	0	4%	-5	2.2µM*	-7%	-1
COc1ccc(CC(=O)N2CCc3ccccc32)cc1	0	-5%	2	8.9µM*	-1%	1
O=C(NC1=NCCS1)c1ccc(Br)s1	0	-1%	-17	3.2µM*	-4%	-1
N#C/C(=C\c1ccc(N2CCOCC2)c([N+](=O)[O-])c1)c1nc2ccccc2[nH]1	0	3%	18	-39%	-2%	2
COc1ccc(OCCn2c(CCNC(=O)C3CCCCC3)nc3ccccc32)cc1	-1	nt	nt	-4%	nt	nt
Cc1ccc(N2C(=O)c3ccccc3NC2c2ccccc2O)cc1 (stereo not given)	-1	nt	9	1.6µM*	-2%	1
O=S(=O)(c1ccc2c(c1)OCO2)N1CCN(c2nc(-c3cccs3)nc3ccccc23)CC1	1	nt	nt	32%	nt	nt
O=C(NCc1cccs1)c1ccc(N2CCCCC2)nc1	0	-23%	15	7.9µM*	-3%	1
COc1cc(C#Cc2ccc3cc(CCO)oc(=O)c3c2)cc(OC)c1	1	nt	-14	7.1µM*	nt	-1
Brc1ccccc1-n1nnc(-c2nccs2)n1	-1	-2%	-5	4.5µM*	1%	-3
O=C(/C=C/c1ccc2ccccc2c1)c1ccoc1	0	1%	-4	13µM*	-3%	0
O=C(Nc1ccc(N2CCCCC2)cc1)c1ccc2ccccc2n1	87*	-4%	?	7%	-4%	0
Cc1ccc(C(=O)CSc2nnc(N)s2)c(C)c1	-1	29%	9	4.5µM*	9%	0
S=C(NCCc1ccccc1)Nc1ccccn1	2	7%	0	10µM*	0%	0
CCN(CC)CCCN(C(=O)c1cccs1)c1nc(-c2ccc(OC)cc2)cs1	-1	-3%	-11	-37%	-7%	0
